# Screening results deposited in PubChem by University of Kansas High Throughput Screening Laboratory.
# Pf apPOL inh: Pf-apPOL inhibitors, biochemical, fluorescence; Plasmodium falciparum apicoplast DNA polymerase (apPOL); Recombinant Pf-apPOL, molecular beacon fluorescence, 1.5 h; inhibition, % at 10 µM; actives 0.25% (n = 210,000); AID 1794808, 2022
# mHTT-CaM PPI inh: mutant huntingtin-calmodulin interaction inhibitors – biochemical, AlphaScreen, primary screen; actives 3.6% (n = 190,000); P42858; inhibition, % at 15 µM; AID 1671202, 2021; AlphaScreen His-mHTT/GST-CaM binding, luminescence;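 note: 0% = both proteins with DMSO and 100% = one protein alone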
# Starred values were filed as active, the others as inactive; x = no result shown; + = active, no number; ! = not confirmed by another sample. Shown are actives, neighbours in structure and some others; about 3.6% of the full set was active somewhere. Cut-off read from the data, not from the text of the source: active = inhibition above about 50%; inactive = the rest.
SMILES,Pf apPOL inh,mHTT-CaM PPI inh
Cc1cccc(COC[C@H](Cc2ccccc2)N2CCN(C(=O)c3ccc(Cl)c(Cl)c3)CCC2=O)c1,0,100*
Cc1cccc(NCN2C(=O)S/C(=C\c3ccc(F)cc3)C2=O)c1,-1,55*
NS(=O)(=O)c1ccc(-n2cccc2/C=C2\C(=O)NN(c3cc(Cl)cc(Cl)c3)C2=O)cc1,-18,26
O=C(NCCCNCCCNC(=O)c1ccc(/C=N/O)nc1)c1ccc(/C=N/O)nc1,-3,+
O=C(O)c1cc(N2C(=O)C3C4c5ccccc5C(c5ccccc54)C3C2=O)ccc1Cl (stereo unspecified),0,1
O=C(NCc1ccc(N2CCOCC2)nc1)c1ccc(C(F)(F)F)cc1,-3,-8
COc1ccc(OC)c(C2CC(=O)Nc3n[nH]c(-c4ccc(Cl)cc4)c32)c1 (stereo unspecified),1,-2
CN(CC(=O)N1N=C(c2ccccc2Cl)CC1c1ccc(F)cc1)C(=O)C1CC1 (stereo unspecified),0,5
NC(=O)c1ccc(Oc2cccc(Oc3ccc(C(N)=O)cc3)c2)cc1,1,-1
Cc1c(C)c(C)c(C=C2C(=O)OC(C)(C)OC2=O)c(C)c1C,0,x
CN(C)c1cccc(C(=O)N2CCC(CCOCc3ccccc3F)CC2)c1,-3,57*
CCOCCCNC(=O)c1nc(-c2cccc(F)c2)n2c1CCCCC2,-2,20
CCOC(=O)C(=CN1CCC(C(c2ccccc2)c2ccccc2)CC1)C(=O)OCC,-10,x
OC(c1ccc2c(c1)OCO2)c1nccc2ccccc12 (stereo unspecified),-7,5
Cc1cc(C)c(NC(=O)OCc2cccc3cccnc23)c(C)c1,-9,100*
O=C(c1cccnc1)N1CCN(c2ccc([N+](=O)[O-])cc2)CC1,0,-1
O=C(CS(=O)(=O)Cc1ccccc1)Nc1nnc(-c2ccccc2Cl)o1,-29,2
CS(=O)(=O)N(CC(=O)NC1CC1)c1cc(C(F)(F)F)ccc1Cl,2,-2
CCCc1nnc(NC(=O)C2C3CC4CC(C3)CC2C4)s1 (stereo unspecified),-2,-6
COc1ccc(C(=O)Nc2c3c(nn2-c2cccc(C)c2C)CS(=O)(=O)C3)cc1OC,-3,2
COc1cccc(NC(=O)c2cccc(N3CCNC(c4ccccc4)C3)n2)c1 (stereo unspecified),-6,16
COc1cccc(Nc2ccc(-c3ccccc3)nn2)c1,-6,x
COc1cc(N2CN=c3s/c(=C\C=C\c4ccccc4)c(=O)n3C2)cc(OC)c1OC,-6,55*
CC(C)(C1=CC(=O)c2ccccc2C1=O)C1OCC2(CO1)CC1C=CC2C1 (stereo unspecified),x,53*
COc1ccc(C2=NN(c3nc4ccccc4s3)C(=O)/C2=C\N(C)C)cc1,-1,73*
SMILES,Pf apPOL inh,mHTT-CaM PPI inh
CC1(CC(=O)Nc2ccccc2)NN=C(c2ccccc2)S1 (stereo unspecified),-2,73*
Cc1cc(C(F)(F)F)c2c(N)c(C(=O)c3ccc([N+](=O)[O-])cc3)sc2n1,-7,16
CCOc1cc2c(c([N+](=O)[O-])c1)NC(c1ccccc1)C1CC=CC21 (stereo unspecified),-2,57*
c1ccc(-c2csc(Nc3ncccn3)n2)cc1,-4,-5
O=c1ccc(S(=O)(=O)N2CCOCC2)cn1Cc1cccc(Cl)c1,-1,-10
CNC(=O)N1CCCC(c2cccc(C(=O)N3CCN(c4cc(C)ccc4C)CC3)c2)C1 (stereo unspecified),-6,80*
COc1cc(C(CCN2CCN(c3ccccc3)CC2)c2c(OC)cc(OC)c3c(C)cc(=O)oc23)cc(OC)c1OC (stereo unspecified),-9,94*
CN(C)c1ccc2[nH]c3c(C(=O)O)cc(=O)c(=O)c=3oc2c1,x,67*
Cc1c(Cl)cccc1NC(=O)CN(C)S(=O)(=O)c1ccc2[nH]c3c(c2c1)CCCC3,-1,52*
CC(C)(C)n1nc2c(c1NC(=O)COc1ccc(Cl)cc1Cl)CSC2,-3,13
O=C(CC(NCc1ccco1)C(=O)O)Nc1cc(Cl)ccc1O (stereo unspecified),1,5
COc1ccc(F)cc1S(=O)(=O)N1CC2CC1CC2NC(=O)c1cccs1 (stereo unspecified),2,7
O=C(Nc1ncn[nH]1)c1cccc(Br)c1,1,7
N#CC=Cc1ccc(Br)cc1C(F)(F)F,-13,x
CCCNC(=O)NC1(C(F)(F)F)Oc2ccccc2O1,4,0
COc1cccc(N2CCN(C(=O)c3ccc4c(c3)NC(=O)C3CCCCN43)CC2)c1 (stereo unspecified),2,30
COc1ccc(/C=C2\C=C(c3ccccc3)N(c3ccc(N(C)C)cc3)C2=O)cc1,2,36
Cc1ccccc1CN1CCCN(c2ncccc2-c2nc(C(C)C)no2)CC1,-2,-66
CCOc1cc(CN2CCN(Cc3ccccc3[N+](=O)[O-])CC2)ccc1OC,6,9
CC1=C(C(=O)NCc2cccc(Cl)c2)C2(CCCCC2)OC1=O,0,-13
O=C(c1nccc2ccccc12)N1CCC2(CC1)NC(=O)N(Cc1cccc(Cl)c1)C2=O,-8,24
CC(C)c1ccccc1OCC(=O)Nc1ccc([N+](=O)[O-])cc1,-2,7
Clc1cccc(C2Oc3ccccc3C3CC(c4ccccc4)=NN32)c1Cl (stereo unspecified),x,-9
C=CCc1ccccc1OCC(O)CN1CCN(c2ccc(OC)cc2)CC1 (stereo unspecified),0,54*!
O=C(CSc1ncnc2ccccc12)N1CCCc2ccccc21,-3,-21
SMILES,Pf apPOL inh,mHTT-CaM PPI inh
COc1cc(N=C(C)C2=C(O)c3ccccc3C2=O)cc(OC)c1OC,2,6
O=C(CSc1nccn1-c1ccc([N+](=O)[O-])cc1)Nc1cc(C(F)(F)F)ccc1Cl,-8,51*
OC(COCc1ccccc1)Cn1cnc2ccccc21 (stereo unspecified),3,-9
CN(Cc1ccccc1)c1ncnc(N)c1[N+](=O)[O-],92*!,9
CC(=O)C1=C(O)C(=O)N(CCCC(=O)O)C1c1ccc(Br)cc1 (stereo unspecified),-4,1
O=C1C2C3C=CC(C3)C2C(=O)N1c1ccc2c(c1)OCCO2 (stereo unspecified),x,-7
CCCCN(CCCC)S(=O)(=O)c1ccc(C(=O)Nc2nc(-c3ccccn3)cs2)cc1,-5,41
Cn1nc(C(=O)NCc2ccc3c(c2)OCO3)c2c1CCN(C(=O)c1ccco1)C2,-8,-4
Cc1ccc(NC2=C(N3CCCCC3)C(=O)c3ccccc3C2=O)cc1,5,68*
CCC(=O)NC(c1ccccc1OC)c1cc(Cl)c2cccnc2c1O (stereo unspecified),2,87*
COc1ccc(C(=O)Oc2cc(C)[nH]c(=O)c2[N+](=O)[O-])cc1OC,-2,86*
COc1ccc(C2Oc3c(OC)cccc3C3CC(c4cccs4)=NN32)cc1 (stereo unspecified),-15,50*
O=C(Cn1cnc(-c2ccc(Cl)cc2)cc1=O)NCc1cccnc1,-14,-17
Cc1onc(-c2c(F)cccc2Cl)c1C(=O)Nc1nnc(C2CCCCC2)s1,-1,17
COc1ccc(OC)c(NC(=O)N2CCc3nc[nH]c3C2)c1,0,19
O=C(Cc1ccccc1)Nc1ccc(S(=O)(=O)N2CCCC2)cc1,-8,1
COc1ccc(-c2c(C#N)c(N)n3c(nc4ccccc43)c2C#N)c(OC)c1,-4,2
CCC(C(=O)Nc1ccc(Cl)cc1C)c1ccccc1 (stereo unspecified),3,-18
O=C(Cc1cccc(F)c1)N1CCCC1c1ccccc1Cl (stereo unspecified),-20,2
COc1cc2c(c([N+](=O)[O-])c1)NC(C(C)C)C1CC=CC21 (stereo unspecified),-6,97*
Cc1cccc(Oc2ccc(N3C(=O)C=CC3=O)cc2)c1C,-9,49
CNC(=O)c1ccc2c(c1)n(Cc1cccc(F)c1)c(=O)c1ccnn12,-9,1
O=C1C(=Cc2ccc(Br)cc2)Oc2c1ccc(O)c2CN1CCOCC1,-24,56*
